In the library only some 20% were active in any assay of this set; here they are far more common.
Pf growth 48h – P. falciparum growth inhibition at 48 hours (one generation) | AID 504832 | Potency, µM (top dose mostly 28.7 µM), for the others: at the highest dose activity change, negative = inhibition, usual class: inhibitors | P. falciparum luciferase growth in erythrocytes, 48 h | 5.9% of 310,000 active; also: potency is read from the fitted curve at half-maximal effect; % is scaled to controls: 0 for no effect and ±100 for the full control effect
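In quantitative HTS format, infected erythrocytes bearing luciferase-reporter parasites were treated for a single generation at 37 C. Luminescence after adding detection reagent served as the growth measure.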
Pf growth 96h – P. falciparum growth inhibition at 96 hours; Potency, µM (top dose mostly 28.7 µM), for inactives: at the highest dose activity change, negative = inhibition, hits mostly inhibitors; P. falciparum luciferase reporter growth, 96 h; 6.9% of 320,000 active; also: potency is read from the fitted curve at half-maximal effect; % is scaled to controls: 0 for no effect and ±100 for the full control effect
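Parasite growth measured via integrated firefly luciferase reporter in P. falciparum. Infected erythrocytes at 2% hematocrit, 0.05% parasitemia final were treated 96 hours at 37 C under 5% CO2, and luminescence was read.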
HCMV antiviral – human cytomegalovirus inhibition; activity change, negative = inhibition, % at 57.5 µM; 4.5% of 410,000 active; AID 1259415; HFF cells, HCMV-luciferase reporter, 72 h; hits give low values; in the data active = activity change below about -60%; inconclusive = no clear call, values can overlap the other calls; inactive = above about -39%; also: % is scaled to controls: 0 for no effect and ±100 for the full control effect
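Luciferase read-out from HCMV-luciferase-infected HFFs (MOI 1 PFU/cell) 72 h post infection at 37C; compounds added after 16 h cell attachment; activity normalized between buffer-only basal and Salinomycin (10uM) inhibitor controls.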
CHX counter – counter-screen hit for Shiga toxin inhibitors, cycloheximide; 12% of 300,000 active; max response, %; cell reporter, cycloheximide protein synthesis inhibition counterscreen; in the data active = max response mostly above about 13%, no sharp cut-off; inactive = mostly below about 14%; also: read at 38.3 µM for the half of the compounds with a filed dose; 0% is about no effect
Shiga inhibitor – blocks Shiga toxin action in Vero cells; inhibition, % at 38.7 µM; Vero cells, Shiga toxin protein synthesis inhibition reporter; 9.2% of 290,000 active; AID 2315; in the data active = inhibition mostly above about 28%, no sharp cut-off; inactive = mostly below about 43%; also: 0% is about no effect
* marks the source's active call; other numbers are inactive results; ? = inconclusive; . = not tested or not shown. Unless noted, calls follow the shape of the dose curve; as a rule, active = well fitted inhibition curve with a large enough effect; inconclusive = small, poorly fitted or top-dose-only effect, or another doubt; inactive = no such curve, though single readings can be large or run the other way.

SMILES	Pf growth 48h	Pf growth 96h	HCMV antiviral	CHX counter	Shiga inhibitor
CCN(CC)S(=O)(=O)c1ccc2c(c1)nc(CCC(=O)O)n2C	-13%	5%	-31	-1	4
O=C1NC(=O)N(Cc2ccccc2)C(=O)/C1=C\c1ccco1	16%	-4%	136	-1	-10
O=C(O)CCC(=O)c1ccc2c(c1)OCCCO2	20%	.	62	11	4
CC1CCN(S(=O)(=O)c2ccc3ncn(CC(=O)Nc4ccccc4C(F)(F)F)c(=O)c3c2)CC1	.	.	-5	.	.
CCN(CC)S(=O)(=O)c1ccc2oc(C(=O)NC3CCCc4ccccc43)c(C)c2c1 (stereo unspecified)	5.2µM*	.	2	6	31
O=C(N/N=C/C1CC=CCC1)c1cc(Br)ccc1O (stereo unspecified)	2%	33%	-31	31*	9
CCCn1c(=O)c2ccccc2n2c(SCc3cc(=O)oc4ccc5ccccc5c34)nnc12	-21%	?	2	-1	-8
CC(C)c1ccc(N2C(=O)NC(=O)/C(=C/C=C/c3ccco3)C2=O)cc1	15%	79%	-101*	-2	-3
COc1cc(-c2cc(C(=O)Nc3ccc(C)c(S(=O)(=O)N4CCOCC4)c3)c3ccccc3n2)cc(OC)c1OC	.	.	10	.	.
COc1ccc(S(=O)(=O)N2CCCCCC2)cc1C(=O)N1CCN(c2ccccc2O)CC1	2.3µM*	4.7µM*	9	.	.
CC(C)c1cn(CC[C@@H]2CC[C@H](NS(=O)(=O)c3ccc(F)cc3)[C@@H](CO)O2)nn1	.	.	30	.	.
COc1ccc(N2CC(C(=O)NC3=NCCS3)CC2=O)cc1 (stereo unspecified)	22%	19%	29	-1	-21
COc1ccc(-c2nc3c(c4nnc(SC(C)C(=O)Nc5ccc(C)cc5)n24)COC(C)(C)C3)cc1 (stereo unspecified)	7.4µM*	2.6µM*	-35	-3	-8
CCOc1ccc(NC(=O)c2nsc(Cl)c2Cl)cc1	105%	134%	41	40*	94*
Cc1ccc(-c2cc(C(=O)NCc3ccc4c(c3)OCO4)[nH]n2)c(O)c1C	0%	12µM*	-6	12	8
Cc1c(NC(=O)c2ccc(Br)o2)cccc1-c1nc2ccccc2o1	.	.	-22	.	.
Cc1ccc(S(=O)(=O)NCC(=O)N2CCc3ccccc3C2)cc1	?	?	-14	1	-7
COc1cccc(CN2CCC2(C)C(=O)Nc2ccc3c(c2)CCN3C(C)=O)c1F (stereo unspecified)	.	.	-13	.	.
C[C@H](N)c1nnc(SCC(=O)N(C)C)o1	36%	46%	75	17*	17
Cc1ccccc1NC(=O)c1cn(-c2ccccc2)nc1-c1ccccc1	?	-23%	?	-2	-10
Cc1ccc(Cl)cc1NC(=O)C1CCCN(S(=O)(=O)c2c(C)noc2/C=C/N(C)C)C1 (stereo unspecified)	.	.	-9	.	.
N/C(=N\NC(=O)Nc1ccccc1)c1ccccn1	41%	38%	60	45*	57*
Cc1nc2ccccc2cc1C(=O)N/N=C/c1ccco1	3%	0%	-17	2	-12
O=C(N/N=C/C=C/c1ccccc1)c1n[nH]c2c1CCC2	.	-18%	-21	15*	21
CC1C/C(=N\NC(=O)c2ccc(NS(=O)(=O)c3ccc(Br)cc3)cc2)CC(C)(C)C1 (stereo unspecified)	-14%	?	59	12	17*
SMILES	Pf growth 48h	Pf growth 96h	HCMV antiviral	CHX counter	Shiga inhibitor
CC1CCN(S(=O)(=O)c2ccc3ncn(CC(=O)N(C)Cc4ccccc4)c(=O)c3c2)CC1	?	15µM*	63	1	32
CC(=O)Nc1ccc(NCc2nnc3n2CCCCC3)cc1	.	.	-4	.	.
COC(=O)C1=C(C)N(Cc2ccc(C(F)(F)F)cc2)C(=NCc2ccc3c(c2)OCO3)NC1c1cccc(Cl)c1 (stereo unspecified)	.	.	-100*	.	.
CC12CC(O)C3c4ccc(O)cc4CCC3C1CC/C2=N\O (stereo unspecified)	17%	22%	32	-3	28
CC(C)C[C@H]1CN([C@@H](Cc2ccc(O)cc2)CN2CCC[C@H]2CN2C(=O)C(=O)NC[C@@H]2Cc2ccccc2)C(=O)C(=O)N1CC1CCCCC1	.	.	-12	.	.
CC(C)CCN1CC(C(=O)NCCC2=CCCCC2)CC1=O (stereo unspecified)	-14%	-3%	7	21*	66*
